# Records with an inconclusive call do not appear. Where a call stands in place of a potency, no number is given. A number with no mark means an inactive call. Calls of active or inactive are those of the source. Calls come from the whole dose curve; as a rule, active = well fitted activation curve with a large enough effect in the repeat runs; inconclusive = weak or mixed curves; inactive = flat fitted curve, though single readings scatter.
# Assay: A CellTox Green Cytotoxicity Assay to monitor cytotoxicity in HEK293 cells - 16 hour (AID 1224888); note: nearly all actives have a fitted effect of over 35% in size
# Settings: CellTox Green fluorescence; series mostly up to 76.8 µM
# Source text: National Center for Advancing Translational Sciences [NCATS]
# NIH Chemical Genomics Center [NCGC]
# U.S. Environmental Protection Agency [EPA]
# National Institutes of Environmental Health Sciences [NIEHS]
# National Toxicology Program [NTP]
# Cell-based models are critical for drug discovery. Determining the natural cytotoxic effects resulting from test compounds is an essential research activity. A CellTox Green Cytotoxicity Assay to monitor cytotoxicity in real time of continues cell culture during 40 hours of the compound treatment was used to screen Tox21 10K library compounds in Hek293 cells. CellTox Green Cytotoxicity Assay is a nonlytic, homogeneous, biofluorescent method to measure cytotoxicity in cell culture after experimental manipulation. The assay system uses a proprietary asymmetric cyanine dye that is excluded from viable cells but preferentially stains the dead cell's DNA. […] Viable cells produce no appreciable increases in fluorescence. Therefore, the fluorescence signal produced by the binding interaction with dead cell DNA is proportional to cytotoxicity.
# The mixture of Hek293 cell suspension and reagents were dispensed at 600cells/6 ul/well in 1536-well tissue culture treated black solid bottom plates using a Multidrop dispenser. After the assay plates were incubated at a 37 C/5% CO2 incubator for 5 hours, 23 nL of compounds dissolved in DMSO, positive and negative controls was transferred to the assay plate by a pintool work station. The plates were incubated at 37 C for 40 hours. The fluorescence intensity were measured at 0h, 8h, 16h, 24h, 32h and 40h time points using ViewLux plate reader during compound treatment.
Structure (SMILES),Potency,activity change
O=[N+]([O-])c1cc[n+]([O-])cc1,inactive,
CCN(CCO)CCCC(C)Nc1ccnc2cc(Cl)ccc12 (stereo not given),,"-1.57% [at 6.97 µM, hits give high values]"
CC(=O)N(CC(=O)N(C)C)c1ccccc1,inactive,
CCCCC(CC)(CO)CO,inactive,
N[C@H]1C(O)O[C@H](CO)[C@H](O)[C@@H]1O (stereo not given in full),inactive,
CCCCCC/C=C/C=O,inactive,
CCOC(=S)SSC(=S)OCC,inactive,
Oc1ccc(Sc2ccc(O)cc2)cc1,inactive,
COc1ccc(C(C)=O)cc1,inactive,
CC1(C)[C@H]2CC[C@]1(C)[C@H](O)C2,inactive,
Cn1c(=O)c2c(ncn2CC(O)CO)n(C)c1=O (stereo not given),inactive,
COCCCCCCCCOCCC[Si](C)(O[Si](C)(C)C)O[Si](C)(C)C,inactive,
CNCC[C@@H](Oc1ccccc1C)c1ccccc1,inactive,
CC(C(=O)O)c1ccc(-c2ccccc2)c(F)c1 (stereo not given),inactive,
COCCO,inactive,
COCCOCCOCCOCCOC,inactive,
Cc1ccc(C(=O)C(C)CN2CCCCC2)cc1 (stereo not given),inactive,
CCOC(=O)[C@H](CCc1ccccc1)N[C@H]1CCc2ccccc2N(CC(=O)O)C1=O,inactive,
CC(C)NCC(O)c1cc(O)cc(O)c1 (stereo not given),inactive,
Cn1sccc1=O,inactive,

Structure (SMILES),Potency,activity change
CN(C)CC[C@@H](c1ccc(Br)cc1)c1ccccn1,inactive,
NCc1ccccc1,inactive,
Nc1nc(CC(=O)O)cs1,inactive,
Cc1cccc(OCCOc2cccc(C)c2)c1,inactive,
CC(=O)O[C@@H]1C(=O)O[C@@H]2[C@H]1OC(=O)[C@@H]2OC(C)=O,inactive,
CC[C@]12CCCN3CCc4c(n(c5ccccc45)C(=O)C1)[C@@H]32,inactive,
CC(C)(C)C1CCCCC1O (stereo not given),inactive,
CCOC(=O)C1=NN(c2ccccc2)C(=O)C1,inactive,
Nc1ccc(C(=O)N2CC3CC(CN(Cc4ccccc4)C3)C2)cc1,inactive,
Cc1cc(C)c(S(=O)(=O)O)cc1N=Nc1cc(S(=O)(=O)O)c2ccccc2c1O,inactive,
C[C@@H](C1=C(CCN(C)C)Cc2ccccc21)c1ccccn1,inactive,
CCCCCCCCCCCCCCC1CO1 (stereo not given),inactive,
Oc1ccc(O)c2c(O)cccc12,inactive,
O=C=NC1CCC(CC2CCC(N=C=O)CC2)CC1 (stereo not given),inactive,
CC(C)(C)c1cc(CO)cc(C(C)(C)C)c1O,inactive,
CC/C(=C\C(=N/O)C(N)=O)C(C)[N+](=O)[O-] (stereo not given),inactive,
O=C(Cl)c1ccc([N+](=O)[O-])cc1,inactive,
CCCCOC(=O)c1ccccc1C(=O)OCC(CC)CCCC (stereo not given),inactive,
Cc1cc(O)ccc1N,inactive,
O=c1[nH]cnc2ccccc12,inactive,

# — PubChem BioAssay (Tox21)
